From PubChem BioAssay (Tox21)
Records with an inconclusive call do not appear. A number with no mark means an inactive call. Calls come from the whole dose curve; as a rule, active = well fitted activation curve with a large enough effect in the repeat runs; inconclusive = weak or mixed curves; inactive = flat fitted curve, though single readings scatter.

experiment: A CellTox Green Cytotoxicity Assay to monitor cytotoxicity in HEK293 cells - 24 hour (AID 1224875); conditions: CellTox Green fluorescence; series mostly up to 76.8 µM; activity change: at the top concentration; note: nearly all actives have a fitted effect of over 45% in size
Excerpt: National Center for Advancing Translational Sciences [NCATS]
NIH Chemical Genomics Center [NCGC]
U.S. Environmental Protection Agency [EPA]
National Institutes of Environmental Health Sciences [NIEHS]
National Toxicology Program [NTP]
Cell-based models are critical for drug discovery. Determining the natural cytotoxic effects resulting from test compounds is an essential research activity. A CellTox Green Cytotoxicity Assay to monitor cytotoxicity in real time of continues cell culture during 40 hours of the compound treatment was used to screen Tox21 10K library compounds in Hek293 cells. CellTox Green Cytotoxicity Assay is a nonlytic, homogeneous, biofluorescent method to measure cytotoxicity in cell culture after experimental manipulation. The assay system uses a proprietary asymmetric cyanine dye that is excluded from viable cells but preferentially stains the dead cell's DNA. […] Viable cells produce no appreciable increases in fluorescence. Therefore, the fluorescence signal produced by the binding interaction with dead cell DNA is proportional to cytotoxicity.
The mixture of Hek293 cell suspension and reagents were dispensed at 600cells/6 ul/well in 1536-well tissue culture treated black solid bottom plates using a Multidrop dispenser. After the assay plates were incubated at a 37 C/5% CO2 incubator for 5 hours, 23 nL of compounds dissolved in DMSO, positive and negative controls was transferred to the assay plate by a pintool work station. The plates were incubated at 37 C for 40 hours. The fluorescence intensity were measured at 0h, 8h, 16h, 24h, 32h and 40h time points using ViewLux plate reader during compound treatment.
% is set by controls: 0 for no effect and ±100 for the full control effect.

Row | SMILES | activity change
1 | OC1OCCOC1O (stereo not given) | -6.6%
2 | CN(C)CCOC(=O)C(c1ccccc1)C1(O)CCCC1 (stereo not given) | 3.76% [at 35.3 µM, stronger effect = higher value]
3 | c1ccc2cnccc2c1 | 5.84%
4 | CC(=O)C(C)O (stereo not given) | -2.54%
5 | CCN(CC)CCN | -8.28% [at 35.3 µM, stronger effect = higher value]
6 | CCCC(=O)Nc1ccc(OCC(O)CNC(C)C)c(C(C)=O)c1 (stereo not given) | -9.48% [at 35.3 µM, stronger effect = higher value]
7 | O=C(O)CSCC(=O)NC1CCSC1=O (stereo not given) | 2.45% [at 35.3 µM, stronger effect = higher value]
8 | C=Cc1ccc(C(C)(C)C)cc1 | -5.03%
9 | CC(=O)CCc1ccc(OC(C)=O)cc1 | -12.5%
10 | CC/C=C\CCOC(=O)c1ccccc1O | -6.06%
11 | C=CCOC(=O)CCCCCC | 3.84%
12 | CC1=NN(c2ccc(S(=O)(=O)O)cc2)C(=O)C1 | 1%
13 | CC(C)NC(=O)c1ccc(C=O)cc1 | -8.74% [at 35.3 µM, stronger effect = higher value]
14 | CO/N=C(/C(=O)N[C@@H]1C(=O)N2C(C(=O)[O-])=C(C[n+]3ccn4ncccc43)CS[C@H]12)c1nsc(N)n1 | -1.03% [at 35.3 µM, stronger effect = higher value]
15 | C=CCCCCCCCCC(=O)OCCCC | 9.13%
16 | CCOc1cccc(N)c1 | -4.56%
17 | Cn1c(=O)c2[nH]c(Br)nc2n(C)c1=O | -6.43% [at 35.3 µM, stronger effect = higher value]
18 | CCCC(=O)OCCC(C)CCC=C(C)C (stereo not given) | -3.13%
19 | C=CCSSCCC | 0.407%
20 | CN(C)CC/C=C1/c2ccccc2COc2ccc(CC(=O)O)cc21 | 0.192% [at 35.3 µM, stronger effect = higher value]

Row | SMILES | activity change
21 | c1ccc(B(c2ccccc2)c2ccccc2)cc1 | -0.478%
22 | C=CCCCC | -3.26%
23 | O=NN(CCCl)C(=O)NC1CCCCC1 | -4.41% [at 35.3 µM, stronger effect = higher value]
24 | CCCCOCC(C)O (stereo not given) | -5.53%
25 | CC1(C)Oc2ccc(C#N)cc2[C@@H](N2CCCC2=O)[C@@H]1O | -1.5% [at 35.3 µM, stronger effect = higher value]
26 | CC1=C(C(=O)O)N2C(=O)[C@@H](NC(=O)[C@H](N)C3=CCC=CC3)[C@H]2SC1 | -11.3% [at 35.3 µM, stronger effect = higher value]
27 | Cc1ccccc1C(N)=O | 5.48%
28 | CC(=O)OC(C)=O | -19.4%
29 | CN1CCOC(c2ccccc2)c2ccccc2C1 (stereo not given) | 15% [at 35.3 µM, stronger effect = higher value]
30 | OCC1(CO)COCOC1 | -20.4%
31 | C=C(C)[C@@H]1CC=C(C)C(=O)C1 | 0.115%
32 | CCCCCC(C)O (stereo not given) | -1.13%
33 | C=CC/C=C/C | -8.59%
34 | CC1(C)O[C@H]2CC(=O)OC[C@]23[C@H]2CC[C@@]4(C)[C@H](c5ccoc5)OC(=O)[C@H]5O[C@]54[C@]2(C)C(=O)C[C@@H]13 | 3.71% [at 35.3 µM, stronger effect = higher value]
35 | CO[C@@]1(NC(=O)Cc2cccs2)C(=O)N2C(C(=O)O)=C(COC(N)=O)CS[C@@H]21 | 11.8% [at 35.3 µM, stronger effect = higher value]
36 | CC(=O)O[C@@H]1CC2CCC1(C)C2(C)C (stereo not given in full) | -22.4%
37 | Nc1nc(-c2ccccc2)c(Br)c(=O)[nH]1 | 5.01% [at 35.3 µM, stronger effect = higher value]
38 | O=C(NCN1CCOCC1)c1cnccn1 | 7.72% [at 35.3 µM, stronger effect = higher value]
39 | COS(=O)(=O)O | -8.55%
40 | CC(C)(CO)C(O)C(=O)NCCCO (stereo not given) | -6.46%
